The full list was thinned out, with hits kept by preference.
Pf Dd2 growth – Plasmodium falciparum Dd2 growth inhibition; AID 1347417; P. falciparum Dd2 growth, SYBR Green, 72 h; hit rate 4.3% among 120,000; Potency, µM (series often up to 28.9 µM), hits mostly inhibitors; active means well fitted inhibition curve with a large enough effect; further: nearly all actives have a fitted effect of over 65% in size
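Infected erythrocytes (Dd2, 0.3% parasitemia, 2.5% hematocrit final) are added to compound in RPMI-1640/Albumax II medium, grown 72 h at 37C in low oxygen, then lysed with saponin/Triton-X containing SYBR Green and read by fluorescence.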
Hits are given with their value; – = inactive; [ ] = dose if it differs, or a comment.

SMILES	Pf Dd2 growth
COCCCn1c(C(C)NC(=O)OCc2ccccc2)nc2cccnc21 (stereo not drawn)	–
O=C(NCc1ccc2c(c1)OCO2)c1nc(-c2cc(Cl)cc(Cl)c2)c2ccccn12	–
CCN1c2cc(C(=O)Nc3cccc(C(F)(F)F)c3)ccc2C(=O)N2CCCC21 (stereo not drawn)	–
Clc1ccccc1C1(c2ccnc(NCc3ccncc3)n2)CCNCC1	–
COc1ccccc1NC(=O)c1c(NC(=O)c2ccco2)sc2c1CCC(C(C)(C)C)C2 (stereo not drawn)	–
CN1Cc2cccn2CC1CNC(=O)Cc1ccccc1 (stereo not drawn)	–
COc1ccc2c(CNCCc3cccs3)c(C(=O)O)n(Cc3ccccc3)c2c1	–
CCc1noc(-c2cn(C3CCN(C(=O)c4ccc(C)cc4)CC3)nn2)n1	–
CCc1c(C(=O)N2CCCC3(CCNC3)C2)[nH]c2ccccc12 (stereo not drawn)	–
COc1cccc(CN2CCc3nc(Nc4ccc5c(c4)OCCO5)ncc3C2)c1	–
Cc1ccc(C(=O)N2C[C@@H](Oc3cccnc3)C[C@H]2C(=O)N2CCOCC2)cn1	–
COc1ccc(CN2CCN(c3ncnc4sc5c(c34)CCCC5)CC2)cc1F	–
COc1ccc(NC(=O)CC2=C3CCCCC3NC2=O)cn1 (stereo not drawn)	–
COc1ccc(-n2ncc(C(=O)Nc3ccc(C)cc3Cl)c2C2CCN(C(=O)OC(C)(C)C)CC2)cc1	–
O=C(c1ccccc1Cl)N1CCC(c2nc3ccccc3s2)CC1	–
O=C1CCCN1CCCN1C(=O)[C@H]2CN(Cc3cccc(Cl)c3)C[C@H]2C1=O	–
CC(=O)N1CCC(C(=O)NC2CCN(c3cc(-c4ccccc4)[nH]n3)CC2)CC1	–
CCNC(=O)c1ccc(CC2CCN(C(C)=O)CC2)cc1	–
O=C(CCCn1c(=O)[nH]c2ccccc2c1=O)N1CCN(c2ccccc2)CC1	10µM
C[C@@H](NCc1cccc(Cl)c1)c1onc(-c2ccc(F)cc2)c1C(=O)O	–
COc1ccccc1-c1nc2cc(NC(=O)c3ccccc3Cl)ccc2o1	–
Cc1ccc(CN2CCc3nc(C(=O)NCc4cccc(F)c4)oc3CC2)o1	–
CS(=O)(=O)N1CCC(Oc2ccccc2-c2nc(C3CC3)no2)C1 (stereo not drawn)	–
COc1cc(-c2cc3c(nc2-c2ccccc2)nc(C(=O)NCCN(C)C)n3C)ccn1	–
CC(C)(C)C1CCc2c(sc(NC(=O)c3ccc(Cl)cc3)c2C(=O)NCc2ccco2)C1 (stereo not drawn)	5.6µM
SMILES	Pf Dd2 growth
O=C(C[C@@H]1CCNC[C@@H]1Cc1cc(-c2ccccc2)on1)NC1CC1	–
COc1cc(OC)cc(-c2cc3nc(C)c(CCC(=O)Nc4ccc(C(C)=O)cc4)c(C)n3n2)c1	–
COc1cccc(CN2CCc3c(cc(C(=O)Nc4ccccc4)n3C)C2)c1	1.1µM
COc1ccc(-c2nnc3ccc(Nc4cccc(OC)c4)nn23)nc1	10µM
CCOc1cc(=O)n2c(c1C(=O)NC1CC1)CCCCC2	–
O=C(c1ccc(F)cc1)N1CCC2(CC1)NC(=O)N(c1ccccc1Cl)N2	–
O=c1ccc2cc(S(=O)(=O)N3CCC4(CCCNC4)C3)ccc2o1 (stereo not drawn)	–
Cc1ccc(CNC(=O)CCC(=O)N2CCSc3ccccc32)cc1	–
CCC(=O)Nc1ccc2nc(SCc3ccccc3)sc2c1	–
Cc1ccc(-n2ncc(C(=O)NCCCN3CCCCC3)c2C2CCN(C(=O)OC(C)(C)C)CC2)c(C)c1	8.9µM
COc1cccc(CN2CC3(C2)C(=O)N(CCCN2CCCC2=O)C(=O)[C@@H]2C[C@@H](O)CN23)c1	–
C[C@@H](NC(=O)C12CC3CC(CC(C3)C1)C2)c1onc(-c2ccccc2)c1C(=O)O	–
O=C(Cc1ccccc1Br)N1CCCN(c2cc(-c3ccc(F)cc3)[nH]n2)CC1	–
Cc1ccccc1CNC(=O)CCn1ccn2nc3c(c2c1=O)CCCC3	–
CCc1cc(N2CCN(C)C3(CCC(=O)N(C)CC3)C2)nc(N(C)C)n1 (stereo not drawn)	–
OCC(O)CNc1nccc(C2(c3ccccc3Cl)CCNCC2)n1 (stereo not drawn)	–
CCOc1ccc(-c2cn3c(n2)sc2cc(C(=O)NCCCN4CCCCC4)ccc23)cc1	2.5µM
COc1cccc(CN2CCCCCCNC(=O)CC2c2ccccc2)c1OC (stereo not drawn)	7.94µM
O=C1CS(=O)(=O)C2(C(=O)N(Cc3ccccc3Cl)c3ccccc32)N1c1ccc(F)cc1 (stereo not drawn)	5.62µM
CC(=O)Nc1ccc(NC(=O)c2cc(-c3ccncc3)cn2Cc2ccccc2C)cc1	3.2µM
CC(C)c1nc2ccccc2n1CCNC(=O)CC[C@H]1NC(=O)c2ccccc2NC1=O	–
Cc1cnc(C(=O)N2CCC3(CC2)CC(CO)N(C(=O)c2ccccc2)C3)cn1 (stereo not drawn)	–
COc1ccc(CN2CCc3nc(C(C)C)nc(-c4ccc(O)cc4)c3C2)cc1	8.91µM
CCOC(=O)c1c(C)oc2ncnc(N3CCN(c4cccc(Cl)c4)CC3)c12	–
C=CCc1cc(-c2c(-c3ccccc3)ncn2CCCO)cc(OC)c1O	–
SMILES	Pf Dd2 growth
Cn1cc(CN2CCOC[C@H]2c2ncc(C(C)(C)C)[nH]2)c2ccccc21	10µM
COc1ccccc1CN1C(=O)O[C@@H]2CN(C(=O)NC3CCCCC3)C[C@@H]21	–
Cc1ccc(CN2C[C@H]3CN(C(=O)C4CCOCC4)CCN3C2=O)cc1	–
COc1ccc(-c2noc(CCC(=O)Nc3ccc(C(F)(F)F)cc3)n2)cc1	–
COc1ccc(-n2ncc(C(=O)N3CCOCC3)c2C2CCN(C(=O)OC(C)(C)C)CC2)cc1	–
COc1ccc(C2Cn3cnc(C(=O)N4CCC(C(=O)NCc5ccccc5F)CC4)c3CO2)cc1 (stereo not drawn)	–
CCn1ccc(C(=O)N2CCC(N3C(=O)C(OC)C34CCOCC4)CC2)n1 (stereo not drawn)	–
COc1cccc(-c2cccc(CN3CCCC(C)(NC(C)=O)C3)c2)c1 (stereo not drawn)	–
Cc1ccccc1OCC1CN(CC(C)C)C(=O)c2c(ccnc2-c2ccc(OCC(=O)O)cc2)O1 (stereo not drawn)	–
CN(C)c1nccnc1OC1CCN(C(=O)c2ccncc2)C1 (stereo not drawn)	–
CCOC(=O)c1c(C)oc2nc(C)nc(Nc3cc(C)ccc3OC)c12	–
COc1cc(OC)cc(-c2cc3nc(C)c(CCC(=O)NCc4ccccc4)c(C)n3n2)c1	–
O=C(CN1C(=O)C2(SCC(=O)N2c2ccc(F)c(F)c2)c2ccccc21)Nc1ccccc1F (stereo not drawn)	13µM
CN(Cc1ccccc1)Cc1cc(C(=O)N(C)Cc2ccsc2)no1	–
CC(=O)Nc1ccc(CN2CCC3(Cc4ccccc4NC3=O)C2)cc1 (stereo not drawn)	–
O=C(Cc1cccc(Cl)c1)N1CCCC(c2nn(-c3cccc(Cl)c3)c(=O)[nH]2)C1 (stereo not drawn)	10µM
CN(C)c1ccc(CN2CCCC3(CC(c4ccccn4)=NO3)C2)cc1 (stereo not drawn)	–
CC(C)CCNC(=O)c1cnc2n1CCN(Cc1cccs1)CC2	–
CN1CCCN(C(=O)c2ccncc2)c2ccccc21	–
